Bioassay records from PubChem BioAssay.
This is a sample that favours compounds with a hit; in the whole collection about 1.8% have one here.
Granule exo inh = blocks lytic granule exocytosis. TALL-104 LAMP-1 surface exposure, flow cytometry; cells stimulated with thapsigargin and PMA. inhibition, % at 10 µM. 360,000 tested, 0.66% active;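 active = inhibition above about 55%, limit read from the data; inconclusive = no clear call, values can overlap the other calls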
ABCB6 inh 2 = inhibitors of human ABC transporter ABCB6; Q9NP58; K562-ABCB6 porphyrin accumulation, flow cytometry, 1 h; active compounds read low; fluorescence ratio to DMSO, % at 10 µM; 360,000 tested, 0.19% active;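 active = fluorescence ratio to DMSO below 75%, the collection mean minus 3 SD; inconclusive = too few cells collected in the well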;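 note: signal is porphyrin accumulated inside mitochondria; 100% equals median channel fluorescence of DMSO control wells; lower ratio means ABCB6 inhibition with less porphyrin fluorescence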
Target sequence (Q9NP58 whole entry, looked up): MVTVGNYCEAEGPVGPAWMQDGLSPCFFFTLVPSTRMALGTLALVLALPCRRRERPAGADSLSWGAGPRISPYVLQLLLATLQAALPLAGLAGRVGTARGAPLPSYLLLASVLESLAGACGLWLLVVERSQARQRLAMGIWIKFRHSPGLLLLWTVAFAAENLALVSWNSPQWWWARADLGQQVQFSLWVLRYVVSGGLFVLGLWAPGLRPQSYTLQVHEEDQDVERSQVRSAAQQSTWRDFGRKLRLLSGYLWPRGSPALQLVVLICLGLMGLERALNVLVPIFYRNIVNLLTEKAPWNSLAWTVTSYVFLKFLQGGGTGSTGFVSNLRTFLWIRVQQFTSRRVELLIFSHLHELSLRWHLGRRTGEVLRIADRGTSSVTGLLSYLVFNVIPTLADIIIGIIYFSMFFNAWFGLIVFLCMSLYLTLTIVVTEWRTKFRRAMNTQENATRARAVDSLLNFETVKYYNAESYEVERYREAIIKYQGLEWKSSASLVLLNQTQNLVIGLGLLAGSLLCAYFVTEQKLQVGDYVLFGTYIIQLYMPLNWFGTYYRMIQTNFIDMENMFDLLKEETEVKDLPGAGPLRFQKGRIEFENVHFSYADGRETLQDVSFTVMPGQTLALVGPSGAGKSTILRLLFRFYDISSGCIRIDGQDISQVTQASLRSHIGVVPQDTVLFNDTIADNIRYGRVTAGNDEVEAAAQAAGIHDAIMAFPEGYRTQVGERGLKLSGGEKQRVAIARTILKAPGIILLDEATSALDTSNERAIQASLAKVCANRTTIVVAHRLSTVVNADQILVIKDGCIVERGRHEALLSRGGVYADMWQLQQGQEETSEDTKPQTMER
Myeloid diff MLP = promotes myeloid progenitor differentiation | ER-HoxA9 myeloid progenitors, lysozyme-GFP differentiation, flow cytometry | calls only at 10 µM | 360,000 tested, 1% active | AID 624256;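 active = normalized GFP-positive differentiation at or above the plate's own cutoff, the solvent-only control mean plus 3 SD; inconclusive = no clear call, values can overlap the other calls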;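 note: cells exposed to compound for four days before flow analysis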
Granule exo CP1 = lytic granule exocytosis inhibition. shares compounds with Granule exo inh. TALL-104 cells, LAMP-1 externalization, flow cytometry; stimulated with PMA plus thapsigargin. inhibition, % at 10 µM. 1,500 tested, 11% active. AID 651954; in the data active = inhibition above about 60%;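 note: 0% = stimulated vehicle wells and 100% = unstimulated wells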
* = called active by the depositor; i = inactive; ? = inconclusive; nt = no result shown; + = active, no number.

SMILES	Granule exo inh	ABCB6 inh 2	Myeloid diff MLP	Granule exo CP1
CCOC(=O)COc1ccccc1C(=O)c1cnn(-c2ccccc2)c1	62*	96	i	-9
O=C1OC(c2ccccc2)(c2cc(Br)ccc2O)c2ccccc21 (stereo unspecified)	103*	89	i	99*
CC(C)Sc1nc2sccc2c(=O)n1-c1ccccc1	-3	102	i	nt
Fc1cccc(Cc2c(-c3ccco3)nc3c4ccccc4ccn23)c1	87*	96	i	31
Cc1ccccc1CN1CCc2cc([N+](=O)[O-])ccc21	115*	99	?	-1
COCC(C)n1c(SCC(=O)N2CCc3ccccc3C2)nc2ccccc2c1=O (stereo unspecified)	0	97	i	nt
CCC(=O)N(C)C[C@H]1Oc2ncc(C#Cc3ccncc3)cc2C(=O)N([C@@H](C)CO)C[C@@H]1C	-3	102	i	nt
COc1cc(C2c3[nH]c4ccccc4c3CCN2Cc2cn(C)nc2C)ccc1F (stereo unspecified)	1	99	i	nt
CC1CCCC(C)N1C(=O)COC(=O)c1ccccc1O (stereo unspecified)	3	94	i	nt
O=C1c2ccccc2C(=O)N1CSc1nnc2c3ccccc3n(CCc3ccccc3)c2n1	14	174	i	nt
O=C(Nc1cccc(C(=O)O)c1)/C(=C\c1ccc(F)cc1)NC(=O)c1ccco1	2	97	i	nt
CCOc1ccc(CN2CCN(c3ncnc4scc(-c5ccccc5)c34)CC2)cc1	87*	95	i	-11
COc1ccc(N2CCN(S(=O)(=O)CCNC(=O)/C=C/c3ccccc3)CC2)cc1	-2	95	i	nt
CCCCN(Cc1ccccc1)C1CCN(Cc2ccccc2)CC1	68*	101	i	-12
CCCNC(=S)NCc1ccc(Cl)cc1	8	101	i	nt
CCOC(=O)c1cnc2ccc(OCC)cc2c1N(C)Cc1ccccc1	102*	83	i	79*
Cc1ccn2cc(-c3ccc(NC(=O)c4ccco4)cc3)nc2c1	85*	98	i	-4
C=CCOC(=O)C(C#N)c1nc2ccccc2nc1N1CCN(c2ccccc2OC)CC1 (stereo unspecified)	-1	93	i	nt
Cc1nc2c(C(=O)NCCC(C)C)c[nH]n2c(=O)c1Cl	2	101	i	nt
COc1ccc(CC(N)c2csc(Nc3cc(NCc4ccco4)ncn3)n2)cc1 (stereo unspecified)	9	95	i	nt
Oc1cc(Br)ccc1C=Nc1ccc(N2CCCCC2)cc1	65*	100	i	-3
COC(=O)C(OC(=O)c1ccccc1)C(C)Br (stereo unspecified)	9	107	i	nt
CCC1CCCCN1CCCNC(=O)c1ccc2c(c1)N(Cc1ccc(F)cc1)C(=O)c1ccccc1S2=O (stereo unspecified)	61*	99	i	-14
CC12CCC(C(=O)N(CC(O)CN3CCCCCC3)C1=O)C2(C)C (stereo unspecified)	-1	95	i	nt
Cc1c(Cl)cccc1NC(=O)CSc1ncnc2c1cnn2CCc1ccccc1	-2	93	i	nt
SMILES	Granule exo inh	ABCB6 inh 2	Myeloid diff MLP	Granule exo CP1
CCC(CC)C(=O)c1c[nH]c(C(=O)NCc2ccccn2)c1	0	105	i	nt
COc1ccc(Cc2c(-c3ccc(F)cc3)nc3cc(C)c(Br)c(C)n23)c(C)c1	-3	128	i	nt
CN(C(=O)CN1CCCCCC1)c1c(N)n(Cc2ccccc2)c(=O)[nH]c1=O	7	98	i	nt
CCSc1nc(N)c(C#N)c(-c2ccccc2Cl)c1C#N	7	88	i	nt
COc1ccc(CNC(=O)COC(=O)[C@H](Cc2c[nH]c3ccccc23)NC(=O)c2cccs2)cc1	58*	99	i	33
COc1ccccc1CCC(=O)OCC(=O)Nc1cc(C)nn1-c1ccccc1	1	99	i	nt
Fc1ccc2cnc(CCO[C@H]3CCCCO3)cc2c1	-2	102	i	nt
C=CCNC(=O)c1ccc(N(Cc2ccccc2)S(C)(=O)=O)cc1	-3	92	i	nt
CCOC(=O)Nc1nc(-c2ccc(F)cc2F)cs1	65*	101	i	-14
COc1ccccc1C(=O)Nc1cccc2cccnc12	56*	100	i	-14
O=C(CN1C(=O)C2CCCCC2C1=O)N1CCN(c2ccccc2)CC1 (stereo unspecified)	15	93	i	nt
COc1cccc(C=C2Cc3ccccc3C2=O)c1	-3	93	i	nt
COc1ccc(-c2cc(NC=O)c3ncc(-c4cccc(OC)c4)n3c2)cc1	63*	120	?	74*
O=C(Nc1cccc2ccccc12)c1ccc([N+](=O)[O-])o1	1	98	nt	nt
CC(=O)N1CCN(S(=O)(=O)c2cccc(C(=O)NCCC3=CCCCC3)c2)CC1	67*	97	i	-10
c1ccc(OCc2nc3c4c(ncn3n2)-c2ccccc2CC42CCCC2)cc1	3	98	i	nt
Clc1ccc2c(NNc3ccccc3Cl)ccnc2c1	1	94	i	nt
O=C(CCCSc1ccc(Cl)cc1)Nc1ccccc1O	5	105	i	nt
CCN(Cc1ccccc1)C(=O)c1cccc(S(=O)(=O)N2CCN(c3ccc(F)cc3)CC2)c1	5	99	i	nt
CN(C)c1cc2c3ccccc3n(C)c2cc1N	-1	103	i	nt
CC1(C)CC(NCCN2CCN(C3=CC(=C(C#N)C#N)CC(C)(C)C3)CC2)=CC(=C(C#N)C#N)C1	-2	96	i	nt
CC(=O)c1c(C)[nH]c(C(=O)OCc2csc(CC(=O)Nc3ccccc3C)n2)c1C	-8	92	i	nt
O=C(c1ccccc1NS(=O)(=O)c1ccc(Br)s1)N1CCCC1	-1	99	i	nt
CCOC(=O)c1c(-c2ccccc2)oc2ccc(OCC(O)CN(C)C)cc12 (stereo unspecified)	84*	102	i	-3
O=C(c1ccc(S(=O)(=O)NCc2ccco2)cc1)N1CCN(Cc2ccc3c(c2)OCO3)CC1	-1	104	i	nt
SMILES	Granule exo inh	ABCB6 inh 2	Myeloid diff MLP	Granule exo CP1
Clc1cccc(Cc2c(-c3ccco3)nc3c4ccccc4ccn23)c1	96*	129	i	-6
CCCCCCSc1ccc([C@@H]2[C@@H]3C(=O)N(C)C(=O)[C@@H]3[C@]3(C(=O)OC)CCCCN23)cc1OC	-10	97	i	nt
O=C1CCCN1C(=O)CSc1nnnn1-c1cccc(F)c1	-8	98	i	nt
Cc1ccc(Cl)cc1NC(=O)CCN1C(=O)C2C3CCC(C3)C2C1=O (stereo unspecified)	-1	97	i	nt
CN(C)CCCNc1nc(-c2ccccc2)c2c(c1C#N)CC(C)(C)OC2	0	94	i	nt
COc1ccc(CN2CCN(c3ncnc4scc(-c5ccc(F)cc5)c34)CC2)cc1	60*	97	i	1
O=C(CCc1nc(-c2ccc(F)cc2)no1)Nc1cccc(C(=O)NC2CC2)c1	2	96	i	nt
COCCCNC(=O)c1ccc(Cn2c(=O)c3ccccc3n(Cc3ccccc3C)c2=O)cc1	2	97	i	nt
CC(CC12CC3CC(CC(C3)C1)C2)NCc1ccccc1O (stereo unspecified)	61*	94	i	-12
Cc1cc(OCC(=O)OCC(=O)NCC2CCCO2)ccc1Cl (stereo unspecified)	0	99	i	nt
COc1ccccc1OCCCCCc1c(C)n[nH]c1C	0	96	i	nt
COc1ccc(CCNC(=O)C2CC3Cn4c(nc5cc(Cl)c(Cl)cc54)C3N2C)cc1 (stereo unspecified)	83*	104	i	-13
CC(C)CC(c1nnnn1C1CCCCC1)N1CCN(C(=O)c2ccco2)CC1 (stereo unspecified)	7	96	?	nt
